Bioassay records (PubChem BioAssay)
BAZ2B inh: BAZ2B (human) inhibition. Q9UIF8. AID 504333. AlphaScreen BAZ2B-H3K14Ac peptide displacement. 360,000 compounds, 4.4% hits. Potency, µM (titrated, usually from 114 µM), hits mostly inhibitors; also: nearly all actives have a fitted effect of over 60% in size
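AlphaScreen displacement: compounds (up to 110uM) incubated 30 min at room temperature with a preformed 50 nM BAZ2B/50 nM biotinylated H3K14Ac peptide complex in PBS pH 7.4 with Tween-20. Donor and acceptor beads at 10 ug/mL final added, 20 min light-protected before reading.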
HP1b chromo inh: inhibitors of HP1-beta chromodomain binding to methylated histone tails; Potency, µM (doses to about 114 µM), hits mostly inhibitors; AlphaScreen HP1-beta / biotin-H3K9me3 peptide binding; P83916; 390,000 compounds, 0.56% hits; also: nearly all actives have a fitted effect of over 70% in size
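HP1-beta protein (50 nM final) preincubated 30 min at room temperature with biotinylated H3(1-18)K9me3 peptide (50 nM) in PBS pH 7.4, 0.01% Tween-20, then compound added for 30 min. AlphaScreen streptavidin donor/nickel chelate acceptor beads (10 ug/mL final), 30 min dark, luminescence read.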
G9a block: G9a (human) methyltransferase inhibition. AID 504332. Potency, µM (top dose mostly 102 µM), hits mostly inhibitors. G9a H3K9 monomethylation, AlphaScreen, 2 h. 350,000 compounds, 8.8% hits; also: nearly all actives have a fitted effect of over 75% in size
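Chemiluminescent proximity detection of H3K9 monomethylation, read after 10 min bead incubation in the dark. Reaction: 20 nM G9a, 500 nM biotin-H3K9 peptide, 20 uM SAM cofactor, 2 h, room temperature, following 15 min enzyme-compound preincubation.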
JMJD2A Tudor inh: blocks the human JMJD2A Tudor domain. O75164. AlphaScreen JMJD2A-Tudor / H3K4me3 peptide binding. 390,000 compounds, 4.4% hits. Potency, µM (titrated, usually from 114 µM), hits mostly inhibitors; also: nearly all actives have a fitted effect of over 50% in size
GLS inh: blocks human kidney-isoform glutaminase activity | O94925 | GLS enzymatic activity, qHTS titration | Potency, µM (titrated, usually from 45.5 µM), hits mostly inhibitors | 410,000 compounds, 0.21% hits
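hKGA in 45 mM KH2PO4 pH 8.2, 0.02% Tween-20 with pin-transferred compounds; 1 mM L-glutamine (stock) plus glutamate oxidase/HRP/Amplex Red coupling added. Fluorescence read initially and after 30 min at RT.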
Numbers stand for hits; . = inactive; ? = inconclusive; / = not tested or not shown; [ ] = remark or other dose. Only some compounds are listed: those with a hit (about 10% of all), similar ones and a draw of the others. Calls follow the shape of the dose curve; as a rule, active = well fitted curve in the direction sought with a large enough effect; inconclusive = small, poorly fitted or top-dose-only effect, or another doubt; inactive = no such curve, though single readings can be large; an effect the other way counts as inactive or inconclusive.

SMILES	BAZ2B inh	HP1b chromo inh	G9a block	JMJD2A Tudor inh	GLS inh
Cc1ccc(S(=O)(=O)N/N=C\c2ccc(C)o2)cc1	50.1µM	.	?	?	.
O=C1C2C3C=CC(C3)C2C(=O)N1c1ccc2c(c1)OCO2 (stereo unspecified)	.	.	.	.	.
O=c1[nH]c2c(cc1CNCCN1CCOCC1)c(-c1cccc(F)c1)nn2-c1ccccc1	.	/	.	/	/
Fc1ccc(CSc2nc3ncccc3[nH]2)cc1	.	.	50.1µM	.	.
Cn1c(SCc2ccc(F)cc2)nc2ccc(C(=O)NCc3ccc(F)cc3)cc21	.	.	.	.	.
Cc1c(CN(C)C)c2c(n1C)C(=O)c1ccc(Br)cc1-2	?	.	?	?	.
Cc1ccccc1Nc1c(-c2ccc(Cl)s2)nc2c(C)cccn12	?	?	.	?	.
Oc1ccc(Br)cc1CN1CCCCCCC1	50µM	.	?	6.3µM	.
CCOc1c2c(c(-c3ccc4c(c3)OCO4)c3cc(OC)c(OC)cc13)C(=O)OC2	/	.	/	.	/
COC(=O)CCN(C)CCC(=O)OC	.	.	.[2.33 µM]	50.1µM	.
COc1cc2c(cc1OC)C(C)N(CC(=O)Nc1ccc(S(=O)(=O)N3CCCC3)cc1)CC2 (stereo unspecified)	.	.	39.8µM	.	.
CCCCCC(=O)NNC(=S)NC(=O)c1ccccc1[N+](=O)[O-]	.	.	.	.	.
Cc1cccc(NC(=O)C2CC(=O)n3cnnc3S2)c1 (stereo unspecified)	?	.	?	35µM	.
O=C(O)CCNC(=O)/C(=C\c1ccco1)NC(=O)c1ccco1	.	.	22.4µM	.	.
Cc1ccc(/C=N/NC(=O)c2cccc(S(=O)(=O)N3CCOCC3)c2)o1	.	.	.	.	.
COC(=O)c1sc(NC(=O)C(C)C)c(C(=O)OC)c1C	?	.	.	.	.
CCc1ccccc1NC(=O)CSC1=C(C#N)C(c2ccc(O)c(OC)c2)C2=C(CCCC2=O)N1 (stereo unspecified)	.	.	8.91µM	.[11.4 µM]	?
O=C(NC1CCCC1)C1CCN(C(=O)c2ccc(Cl)cc2)CC1	.	.	.	.	.
CCOC(=O)/C(C#N)=N/Nc1c(C)n(C)n(-c2ccccc2)c1=O	79µM	.	18µM	.	.
Nc1ccc2cc3[nH]c4cc(N)ccc4c3nc2c1	/	?	/	?	.
Cc1ccc2oc(C(=O)N(Cc3ccccc3F)C3CCS(=O)(=O)C3)c(C)c2c1 (stereo unspecified)	.	.	.	.	.
COc1ccc(C(=O)c2ccc(Cl)cc2)cc1	.	.	.	.	.
O=C(NNc1cc(Br)c(O)c(Br)c1)c1ccccc1	8.9µM	40µM	5µM	8.9µM	.
Cc1ccc(N2C(=O)C(Cl)=C(Nc3c(C)n(C)n(-c4ccccc4)c3=O)C2=O)cc1	.	.	5.01µM	.	.
COC(=O)c1sc(NC(=S)NNC(=O)c2c(Br)c(C)nn2C)c(C(=O)OC)c1C	25.1µM	.	/	50.1µM	.
SMILES	BAZ2B inh	HP1b chromo inh	G9a block	JMJD2A Tudor inh	GLS inh
CC1=Nc2ccc(C)cc2/C1=C/c1c(N)n2nc(CC(=O)N3CCOCC3)sc2nc1=O	.	.	?	.	.
O=C(CN1CCc2ccccc21)NCc1ccccc1Cl	.	.	71µM	?	.
Cc1cc(NC(=O)CSc2cn(CCNC(=O)c3ccccc3)c3ccccc23)no1	.	8.91µM	?	22.4µM	8.91µM
O=C(COC(=O)c1cc(=O)[nH]c2ccccc12)Nc1ccccc1F	/	.	/	.	.
CCN(CC)c1ccc(NC(=O)COC(=O)CCc2cc(OC)c(OC)c(OC)c2)cc1	/	/	/	/	.
COCCNC(=S)N/N=C(\C)c1ccccc1OC	.	.	.	.	.
O=C(NCc1ccccc1)C12CN(Cc3ccccc3)CC1C(c1cccc([N+](=O)[O-])c1)=NO2 (stereo unspecified)	?	.	8.91µM	.	.
COc1cccc(C(C#N)NCCCNC(C#N)c2cccc(OC)c2OC)c1OC (stereo unspecified)	/	.	/	.	.
COc1ccccc1N(CC(=O)N1CCN(Cc2ccccc2)CC1)S(=O)(=O)c1ccccc1	/	/	/	/	.
CC(C)OCCCn1c(SCc2ccccc2C#N)nc2c(sc3ccccc32)c1=O	.	.	.	.	.
N#Cc1c(SCC(=O)Nc2cccc(C(F)(F)F)c2)sc2c(O)cc(=O)[nH]c12	?	.	45µM	.	.
O=C(NCCCc1ccccc1)c1ccc(F)cc1	.	.	.	.	.
O=C(COc1ccc(Cl)cc1)OCc1csc(Nc2ccccc2)n1	.	.	10µM	.	.
O=C1NN(c2cccc(Br)c2)C(=O)/C1=C\c1ccc(O)cc1	.	.	3.55µM	.	.
Nc1nc(-c2ccccn2)nc(N)c1Cc1ccc(Cl)cc1Cl	7.9µM	.	.	89µM	.
O=C(O)c1ccc(C2Nc3ccccc3C(=O)N2Cc2ccccc2)cc1 (stereo unspecified)	.	.	.	.	.
COc1cc(C(=O)NC2CCN(CC(=O)Nc3cccc(C)c3C)CC2)cc(OC)c1OC	.	.	.	?	.
O=C(Oc1ccc(C(=S)N2CCOCC2)cc1Br)c1cc(Cl)ccc1Cl	.	.	45µM	.	.
Cc1cccc(N2CCN(c3ccc4cc(S(=O)(=O)N5CCC(C)CC5)ccc4n3)CC2)c1C	.	.	?	.	.
CCc1ccc(NC(=O)CSc2ccc(-c3ccco3)nn2)cc1	.	.	?	?	?
O=C(O)c1ccc(Oc2cc(Oc3ccc(C(=O)O)cc3)cc([N+](=O)[O-])c2)cc1	.	.	/	.	.
C[C@H](NC(=O)c1ccccc1)C(=O)Nc1nc(-c2ccccn2)cs1	14µM	.	.	79µM	.
O=C(COc1ccc2ccccc2c1)Nc1ccc(Br)cc1C(=O)O	.	.	/	.	.
Cc1ccc(S(=O)(=O)NNC(=O)c2cnn(-c3ccccc3)c2C(F)(F)F)cc1	.	.	.	.	.
Cc1ccc2sc(N(CCCN(C)C)C(=O)c3ccc(S(=O)(=O)N4CCOCC4)cc3)nc2c1C	.	.	50.1µM	.	.
SMILES	BAZ2B inh	HP1b chromo inh	G9a block	JMJD2A Tudor inh	GLS inh
CCOc1cc(C2NC(=O)c3c(sc4c3CCN(C)C4)N2)ccc1OC(=O)c1ccc(Br)cc1 (stereo unspecified)	.	.	.	.	.
CCN(C(=S)NC(=O)C1CC1)c1ccccc1	.	.	35.5µM	.	.
CN(C(=O)c1cnccn1)c1nnc(-c2cnccn2)s1	.	.	.[2.33 µM]	.	.
C=CCNc1nnc(Cc2ccc(C(C)C)cc2)c(=O)[nH]1	?	.	.	56.2µM	.
S=C(Nc1ccccn1)c1ccccn1	10µM	13µM	?	5µM	.
O=C(Cc1ccc(-n2cccc2)cc1)N1CCN(c2ccccc2F)CC1	50µM	?	50µM	35µM	.
